Results taken from PubChem BioAssay (NCI).
The panel holds about 83,000 compounds, 20% with a hit somewhere; the sample as a whole holds those more often.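 Testing used 96-well plates and a 48-hour single-concentration exposure. Example: -40 means 40% of the starting cells died.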 Activity calls are given as the source filed them. How the source made its calls: active means growth percent below 10; inactive means the rest.

Assays:
Assay in all cases: NCI-60 one-dose screen, 48 h (100 = growth as untreated, 0 = no growth, -100 = all killed)
Conditions in all cases: 10 µM unless noted
HCT-15 colon = tested on: HCT-15 colon
HT29 colon = tested on: HT29 colon
SNB-75 CNS = tested on: SNB-75 CNS
SNB-19 CNS = tested on: SNB-19 CNS
U251 CNS = tested on: U251 CNS
PC-3 prostate = tested on: PC-3 prostate
SK-MEL-5 melanoma = tested on: SK-MEL-5 melanoma
UACC-62 melanoma = tested on: UACC-62 melanoma
LOX IMVI melanoma = tested on: LOX IMVI melanoma
SK-MEL-28 melanoma = tested on: SK-MEL-28 melanoma

Measured: growth

N#C/C(=C\c1ccc2ccccc2c1)c1cc2ccccc2[nH]1
inactive: HCT-15 colon 22.5% | HT29 colon 10.9% | SNB-75 CNS 35.6% | SNB-19 CNS 43.8% | U251 CNS 27.8% | PC-3 prostate 33% | SK-MEL-5 melanoma 35.3% | UACC-62 melanoma 32.2% | LOX IMVI melanoma 32.3% | SK-MEL-28 melanoma 55.3%

O=C(NCc1ccccc1)Nc1ccccc1CNc1nc(Nc2ccc(OCCN3CCCC3)cc2)ncc1Cl
inactive: HCT-15 colon 56.6% | HT29 colon 68.4% | SNB-75 CNS 82.4% | SNB-19 CNS 94.3% | U251 CNS 45.5% | PC-3 prostate 94.5% | SK-MEL-5 melanoma 95.2% | UACC-62 melanoma 98.6% | LOX IMVI melanoma 88.8% | SK-MEL-28 melanoma 105%

CN1CCN(c2ccc(NC(=O)c3nc4ccc5[nH]ncc5c4c4c3CCCC4)cc2C(F)(F)F)CC1
inactive: HT29 colon 20.5% | SNB-75 CNS 84.7% | SNB-19 CNS 81.6% | U251 CNS 78% | PC-3 prostate 65.4% | SK-MEL-5 melanoma 75.8% | UACC-62 melanoma 89% | SK-MEL-28 melanoma 89.5%
active: HCT-15 colon 2.8% | LOX IMVI melanoma -81.7%

CN(CCn1sc(=O)n(Cc2ccccc2)c1=O)Cc1ccc2c(Cl)cc(Cl)c(O)c2n1
inactive: HCT-15 colon 16.3% | HT29 colon 39.9% | SNB-75 CNS 74.6% | SNB-19 CNS 39.7% | U251 CNS 27% | PC-3 prostate 35.5% | SK-MEL-5 melanoma 59.5% | UACC-62 melanoma 29.8% | LOX IMVI melanoma 30.7% | SK-MEL-28 melanoma 59.8%

Cc1nc2ncnc(Cl)c2[nH]1
inactive: HCT-15 colon 100% | HT29 colon 80.9% | SNB-75 CNS 89.1% | SNB-19 CNS 99.7% | U251 CNS 91.3% | PC-3 prostate 90.5% | SK-MEL-5 melanoma 104% | UACC-62 melanoma 100% | LOX IMVI melanoma 97.5% | SK-MEL-28 melanoma 115%

COc1cc(N2C(=O)[C@H](O)C2c2ccc(SC)cc2)cc(OC)c1OC (stereo not given in full)
active: HT29 colon -14.5% | SK-MEL-5 melanoma -13.8%
inactive: HCT-15 colon 12.8% | SNB-75 CNS 83.8% | SNB-19 CNS 35.9% | U251 CNS 14.4% | PC-3 prostate 22.4% | UACC-62 melanoma 33.8% | LOX IMVI melanoma 25.5% | SK-MEL-28 melanoma 67.1%

O=C(Cn1c(=O)sc2nc3ccccc3nc21)Nc1ncc(Cc2cccc(Cl)c2Cl)s1
inactive: HCT-15 colon 98.7% | HT29 colon 107% | SNB-75 CNS 74.6% | SNB-19 CNS 93.4% | U251 CNS 94.9% | PC-3 prostate 87.9% | SK-MEL-5 melanoma 99.9% | UACC-62 melanoma 79.1% | LOX IMVI melanoma 94.6% | SK-MEL-28 melanoma 120%

CN(C)CCNc1nc2c3cc(Cl)ccc3nn2c2ccccc12
inactive: HCT-15 colon 41.2% | HT29 colon 21.4% | SNB-75 CNS 83.5% | SNB-19 CNS 41.8% | U251 CNS 49.5% | PC-3 prostate 46.8% | SK-MEL-5 melanoma 56.1% | UACC-62 melanoma 73.6% | LOX IMVI melanoma 25.9% | SK-MEL-28 melanoma 96.3%

COc1cc(-c2nc3cc(Cl)c(Cl)cc3[nH]2)ccc1OCC(=O)N=Nc1c(O)[nH]c2ccc([N+](=O)[O-])cc12
inactive: HCT-15 colon 103% | HT29 colon 110% | SNB-75 CNS 92.7% | SNB-19 CNS 43.9% | U251 CNS 22% | PC-3 prostate 56.5% | SK-MEL-5 melanoma 85.1% | UACC-62 melanoma 95.2% | LOX IMVI melanoma 78.7% | SK-MEL-28 melanoma 82%

COc1ccc(/C=N/C2=C(C#N)C(c3cccc(Cl)c3)c3c(ccc4ccccc34)O2)cc1 (stereo not given)
inactive: HCT-15 colon 16.7% | HT29 colon 10.3% | SNB-19 CNS 26.8% | U251 CNS 25.6% | PC-3 prostate 23.8% | SK-MEL-5 melanoma 31.3% | UACC-62 melanoma 36.3% | LOX IMVI melanoma 26.7% | SK-MEL-28 melanoma 70.1%
active: SNB-75 CNS -30.1%

Cc1cc2c(O)c(-c3cccc(Cl)c3)c3sc(=O)oc3c2cc1C
inactive: HCT-15 colon 43.2% | HT29 colon 111% | SNB-75 CNS 36.1% | SNB-19 CNS 45.4% | U251 CNS 21.9% | PC-3 prostate 60.9% | SK-MEL-5 melanoma 18.9% | UACC-62 melanoma 27% | LOX IMVI melanoma 45.1% | SK-MEL-28 melanoma 52.2%

Cc1ccc(Cc2cnc(NC(=O)c3cc(Br)cs3)s2)cc1
inactive: HCT-15 colon 24.4% | HT29 colon 16.3% | SNB-75 CNS 64.5% | SNB-19 CNS 54% | U251 CNS 46.9% | PC-3 prostate 46.4% | SK-MEL-5 melanoma 46% | UACC-62 melanoma 44.7% | LOX IMVI melanoma 54.6% | SK-MEL-28 melanoma 61.7%

C#Cc1cccc(Nc2ncnc3ccc(-c4cnc(N)nc4)cc23)c1
active: SNB-75 CNS 6.34%
inactive: HCT-15 colon 23.1% | HT29 colon 48% | SNB-19 CNS 47.2% | U251 CNS 54.7% | PC-3 prostate 27.1% | SK-MEL-5 melanoma 32.7% | UACC-62 melanoma 24.8% | LOX IMVI melanoma 22.2% | SK-MEL-28 melanoma 38.1%
